Drawing on PubChem BioAssay (NCI), this text covers growth for 26 compounds.

Common to all, as to experiment: NCI-60 one-dose screen, 48 h (100 = growth as untreated, 0 = no growth, -100 = all killed)
What all share (conditions): 10 µM unless noted

Assay [1] deals with NCI-H23 lung.
Assay [2] deals with NCI-H226 lung.
Assay [3] concerns NCI-H322M lung.
The test system of assay [4] is HOP-62 NSCLC.
For assay [5], the system named is NCI-H460 lung.
Assay [6] concerns HOP-92 NSCLC.
In assay [7] the test system is NCI-H522 lung.
For assay [8], the system named is A549/ATCC NSCLC.
The test system of assay [9] is 786-0 renal.
The test system of assay [10] is COLO 205 colon.

SMILES strings stand for the structures. The panel holds about 83,000 compounds, 20% with a hit somewhere; the sample as a whole holds those more often.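 Cell lines were cultured in 96-well plates, exposed to a single compound concentration, and assessed for percent growth 48 hours later.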 Unmarked numbers belong to inactive results. The source made the active and inactive calls. Rule for the calls: active = growth percent below 10; inactive = the rest.

Consider `CN(C)c1ccc(N=Nc2ccc(Br)cn2)c(O)c1`, for which the growth in [1] was 19.3%; in [2], 7.29% (active); in [3] it was 21.1%; in assay [4] it was 18.5%; in assay [5], 3.96% (active); in assay [6], 50.3%. In addition, the growth is 14.4% in assay [7], 10.3% in assay [8], 20.5% in assay [9] and 7.48% (active) in assay [10].

Regarding `CC(=O)Nc1ccc(-n2c(O)c(/C=N/NC(=O)Cc3ccccc3Nc3c(Cl)cccc3Cl)sc2=S)cc1`, the growth in [1] was 95.4%; in assay [2] it was 104%; in [3], 102%; in assay [4], 99.7%; in [5], 101%; in assay [6] it was 92.7%. In addition, the growth in assay [7] was 94.2%; in assay [8], 101%; in assay [9], 102%; in assay [10], 119%.

Regarding `Cn1cc(-c2nonc2-c2cn(C)c3ccc(F)cc23)c2ccccc21`, the growth in assay [1] was 23.2%; in assay [2], 5.33% (active); in [3], 40.2%; in assay [4] it was 33.1%; in [5] it was 7.52% (active); in assay [6] it was 54.6%. Also, the growth in assay [7] was -8.4% (active); in [8], 24.5%; in assay [9], 34.3%; in [10], 5.23% (active).

Take `CS(=O)(=O)c1ccc(-n2nc(-c3ccc(Br)cc3)c3ccccc3c2=O)cc1`: the growth in assay [1] is 95%; in [2], 100%; in [3], 109%; in assay [4], 97.2%; in assay [5] it was 99.1%; in assay [6] it was 85.7%. In addition, the growth was 97% in assay [7], 97.9% in assay [8], 121% in [9] and 103% in assay [10].

Consider `O=C(Cc1ccc(/C=C/C(=O)c2ncc[nH]2)cc1)Nc1ccccc1`, for which the growth in assay [1] was 39.8%; in assay [2], 87.7%; in assay [3] it was 67.4%; in assay [4], 49.9%; in assay [5], 11.7%; in assay [6] it was 83.6%. For the same compound, the growth is 31.2% in [7], 57.2% in [8], 32.8% in assay [9] and 45.5% in assay [10].

Take `Cc1cc(N2CCSCC2)nc(NC2CCCC(Nc3ccnc4cc(Cl)ccc34)C2)n1` (stereo not given): the growth in assay [1] was 35.1%; in [2], 18.2%; in assay [3] it was -28.8% (active); in assay [4], -46.2% (active); in assay [5] it was -11.2% (active); in assay [6], -66.1% (active). Also, the growth in assay [7] is -52.5% (active); in [8] it was 7.52% (active); in [9], -91.6% (active); in assay [10] it was -74.8% (active).

Regarding `COc1ccc(/C=C/c2nc3ccccc3nc2/C=C/c2ccc(OC)cc2)cc1`, the growth in assay [1] is 93.5%; in assay [2], 90.2%; in assay [3], 103%; in assay [4] it was 104%; in assay [5] it was 100%; in assay [6], 92.3%. For the same compound, the growth in [7] was 94%; in assay [8], 93.9%; in assay [9], 88.8%; in assay [10], 97.4%.

Regarding `COc1cc(-c2nc3ccccc3[nH]2)ccc1OCc1nnc(-c2ccc(CC(C)C)cc2)o1`, the growth is 91.1% in [1]; 87.7% in assay [2]; 93.8% in assay [3]; 93.4% in [4]; 98.8% in assay [5]; 79.7% in [6]. In addition, the growth in assay [7] was 93.5%; in assay [8], 84.2%; in [9], 93.7%; in assay [10], 101%.

As for `COc1ccc(-c2nnc(SCC(=O)c3ccc(Cl)cc3)o2)cc1`, the growth in assay [1] is 93.9%; in [2], 103%; in assay [3], 108%; in [4] it was 95.7%; in assay [5], 110%; in assay [6], 105%. Besides, the growth was 76.3% in [7], 92% in [8], 96.9% in [9] and 112% in [10].

Regarding `CN1C(=O)C2(SCC(C(=O)NCc3ccccc3)N2C(=O)C2CCCCC2)c2ccccc21` (stereo not given), the growth in assay [1] is 91%; in assay [2], 84.3%; in assay [3], 77.1%; in [4] it was 98.2%; in assay [5] it was 96%; in assay [6], 86.3%. Also, the growth was 75.4% in assay [7], 93.6% in [8], 101% in assay [9] and 95.3% in assay [10].

Take `COc1ccc(/C=C\c2cc(OC)c(OC)c(OC)c2)cc1OCC(=O)Nc1ccc2nc(C)sc2c1`: the growth was 37.6% in assay [1]; 24.8% in [2]; 69.9% in assay [3]; 44.4% in assay [4]; 24.5% in [5]; 52% in assay [6]. The growth in assay [7] was -2.14% (active); in [8] it was 30.5%; in [9] it was 79.6%; in [10], 75%.

With `Cc1ccc2c(c1)C(=O)/C(=C/c1cccc(OCC(=O)c3ccc(Cl)cc3)c1)CS2`, the growth is 79% in assay [1]; 91.6% in assay [2]; 72.9% in assay [3]; 105% in [4]; 98.8% in [5]; 61.5% in [6]. In addition, the growth in assay [7] is 46.8%; in assay [8] it was 103%; in [9], 103%; in assay [10] it was 111%.

Regarding `COc1ccc(-c2nc3ccc(-c4nc5ccc(N6CCN(c7ccccc7)CC6)cc5[nH]4)cc3[nH]2)cc1OC`, the growth is -21.4% (active) in assay [1]; 69.9% in assay [2]; -2.95% (active) in assay [3]; 27% in assay [4]; -6.7% (active) in [5]; 13.6% in assay [6]. Also, the growth was -33% (active) in [7], -56.2% (active) in [8], -79.8% (active) in [9] and -70.9% (active) in [10].

For the compound `O=C1Nc2ccc(Br)cc2C12Oc1ccccc1C1CC(c3ccc(F)cc3)=NN12` (stereo not given), the growth in assay [1] is 89%; in assay [2], 83.1%; in assay [3], 96.3%; in assay [4] it was 104%; in assay [5] it was 98.5%; in [6] it was 109%. In addition, the growth in assay [7] was 81%; in assay [8], 91%; in assay [9], 105%; in assay [10], 109%.

Consider `COc1cc2c(cc1-c1c(C)noc1C)ncc1nc(C3CCCC3)n([C@H](C)COC(F)F)c12`, for which the growth in [1] is 53.7%; in assay [2], 48.1%; in assay [3], 46.6%; in assay [4] it was 32%; in [5] it was 51%; in [6], 20%. The growth is 22.6% in assay [7], 31.6% in assay [8], 45.9% in [9] and 23.9% in assay [10].

As to `COc1cc(C(=O)Oc2ccccc2OC(=O)c2cc(OC)c(OC)c(OC)c2)cc(OC)c1OC`, the growth in assay [1] was 86.8%; in assay [2] it was 107%; in [3], 108%; in assay [4] it was 88.1%; in assay [5], 114%; in assay [6], 83.4%. The growth is 89.6% in assay [7], 85.3% in [8], 118% in [9] and 103% in assay [10].

As for `Cc1ccc2c(C(C[N+](=O)[O-])c3ccccc3)c(-c3ccccc3)[nH]c2c1` (stereo not given), the growth in assay [1] is 39.4% [9.5 µM]; in [2], 35.3% [9.5 µM]; in assay [3] it was 41.7% [9.5 µM]; in [4] it was 20.2% [9.5 µM]; in assay [5] it was 12.2% [9.5 µM]; in assay [6], 25.8% [9.5 µM]. The growth in [7] is -37.8% [9.5 µM] (active); in assay [8], 28.6% [9.5 µM]; in assay [9], 30.8% [9.5 µM]; in assay [10], 9.02% [9.5 µM] (active).

For the compound `CCC([N+](=O)[O-])S(=O)(=O)c1ccc(C)cc1` (stereo not given), the growth in assay [1] is 93.2%; in assay [2] it was 102%; in assay [3], 112%; in assay [4], 84.7%; in assay [5] it was 104%; in [6] it was 87.9%. The growth in [7] is 89.3%; in [8], 96.7%; in assay [9], 89.4%; in assay [10] it was 115%.

As to `O=[N+]([O-])c1ccccc1/C=N\NC(=S)N/N=C/c1ccccc1[N+](=O)[O-]`, the growth in [1] is 70.1%; in [2] it was 83.1%; in [3] it was 63.7%; in assay [4], 56.5%; in [5], 10%; in assay [6] it was 53.7%. Further, the growth in assay [7] was 23.2%; in assay [8], 74.8%; in assay [9], 74.9%; in [10], 94.6%.

For the compound `COc1ccc(C(=O)COc2ccc(/C=C3\Oc4ccc(OC)cc4C3=O)cc2)cc1`, the growth is 100% in assay [1]; 89.5% in assay [2]; 100% in [3]; 115% in assay [4]; 124% in assay [5]; 63.4% in assay [6]. Besides, the growth in assay [7] was -29.6% (active); in [8] it was 105%; in [9], 114%; in [10], 128%.

In the case of `CC(=O)O[C@H]1[C@@H]2OC(=O)C(CSc3ccccc3)[C@@H]2C[C@H]2O[C@]2(C)CC/C=C(\C)CCC[C@@H]1C` (stereo not given in full), the growth in assay [1] was 53.1%; in [2] it was 47.9%; in [3], 38%; in assay [4] it was 101%; in assay [5], 42.3%; in assay [6], -22.4% (active). Besides, the growth is -87.2% (active) in assay [7], 21.2% in assay [8], 61.4% in assay [9] and 29.7% in assay [10].

Consider `O=C1Nc2cc(-c3ccc(O)cc3)ccc2/C1=C/c1ccc[nH]1`, for which the growth is -16% (active) in [1]; 3.63% (active) in assay [2]; 6.56% (active) in [3]; 24.4% in assay [4]; 2.66% (active) in assay [5]; 10.8% in assay [6]. In addition, the growth is 1.89% (active) in [7], 9.14% (active) in assay [8], 10.9% in assay [9] and 13.7% in assay [10].

Regarding `Oc1cccc2ccc(N/N=C/c3cc(CN4CCOCC4)c(O)c4ncccc34)nc12`, the growth was -2.08% (active) in [1]; 26.5% in assay [2]; 27.7% in [3]; 7.13% (active) in assay [4]; -7.47% (active) in assay [5]; 43.5% in assay [6]. Also, the growth is -13.7% (active) in [7], 5.15% (active) in assay [8], 19.4% in assay [9] and 12.2% in [10].

Regarding `COc1ccc(C2CC(c3ccc4ccccc4c3)=NN2/C=C2\SC(=S)N(NC(=O)Cc3ccccc3Nc3c(Cl)cccc3Cl)C2=O)cc1` (stereo not given), the growth is 40.5% in assay [1]; 45.9% in assay [2]; 42.8% in assay [3]; 23.7% in assay [4]; 9.42% (active) in assay [5]; 38.5% in assay [6]. The growth in assay [7] was -15.4% (active); in assay [8] it was 23.6%; in assay [9], 13.8%; in [10], 55.6%.

On to `FC(F)(F)c1ccc(-c2cn3nc(-c4c[nH]c5ccc(Br)cc45)sc3n2)cc1`, for which the growth was 85.8% in assay [1]; 79.1% in [2]; 85.5% in [3]; 99.4% in assay [4]; 100% in assay [5]; 88% in [6]. Also, the growth is 91.6% in assay [7], 99% in [8], 106% in assay [9] and 91.8% in assay [10].

As for `CC1SC(c2ccc(N(C)C)cc2)N(NC(=O)C(O)(c2ccccc2)c2ccccc2)C1=O` (stereo not given), the growth is 98.5% in [1]; 105% in assay [2]; 81% in assay [3]; 97.1% in assay [4]; 144% in assay [5]; 74.6% in assay [6]. Moreover, the growth in [7] is 84.6%; in [8], 79.6%; in [9], 97.7%; in assay [10], 102%.
